Test systems include NCI-H23 lung; NCI-H226 lung; NCI-H322M lung; HOP-62 NSCLC; HOP-92 NSCLC; NCI-H522 lung; A549/ATCC NSCLC; 786-0 renal; COLO 205 colon; DU-145 prostate; K-562 leukemia; MALME-3M melanoma; MDA-MB-231 breast; RXF 393 renal; SF-268 CNS; SF-295 CNS; SF-539 CNS; UACC-257 melanoma; M14 melanoma; NCI-H460 lung.
Assay in all cases: NCI-60 one-dose screen, 48 h (100 = growth as untreated, 0 = no growth, -100 = all killed)
Common to all, as to details: 10 µM unless noted

This is part of a sample that, as a whole, favours compounds with a hit. Of some 83,000 tested, about 20% had one in any assay.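 Growth was measured after 48 h exposure to one concentration of compound in 96-well plates. Values under 10 count as active.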 Values without a mark were called inactive. Activity calls are given as the source filed them.

Consider `COc1cc(/C=C/C(=O)c2c(C)n([O-])c3cc(C)c(C)cc3[n+]2=O)cc(OC)c1OC`, for which the growth in the test with NCI-H23 lung is 72.7%; in the test on NCI-H226 lung, 82.8%; in the test with NCI-H322M lung it was 67.6%; in the test with HOP-62 NSCLC, 74.6%; in the test with HOP-92 NSCLC, 41.5%; in the test on NCI-H522 lung, 33.6%. The growth with A549/ATCC NSCLC is 65.9%; with 786-0 renal it was 23.1%; with COLO 205 colon it was 70.1%; in the test with DU-145 prostate, 50.5%; in the test on K-562 leukemia it was 21.7%; in the test on MALME-3M melanoma it was 86%. Also, the growth is 67.8% in the test with MDA-MB-231 breast; 54.2% with RXF 393 renal; 79.9% with SF-268 CNS; 71.7% in the test on SF-295 CNS; 80.2% in the test on SF-539 CNS; 100% in the test with UACC-257 melanoma. In the test on M14 melanoma, the growth was 48.7%.
Take `Clc1ccc2c(c1)nnn1c3ncccc3c(Br)c21`: the growth in the test on NCI-H23 lung is 81.1%; in the test with NCI-H226 lung, 90.1%; in the test on NCI-H322M lung it was 88.5%; with HOP-62 NSCLC it was 63.7%; in the test on HOP-92 NSCLC it was 42.9%; in the test with NCI-H522 lung, 67.8%. For the same compound, the growth in the test with A549/ATCC NSCLC is 89.6%; with 786-0 renal, 56.6%; in the test on COLO 205 colon, 88.9%; in the test on DU-145 prostate it was 90.9%; in the test with K-562 leukemia, 81.8%; in the test with MALME-3M melanoma, 81.8%. In addition, the growth is 63.9% in the test with MDA-MB-231 breast; 41.5% with RXF 393 renal; 60.9% in the test with SF-268 CNS; 61.9% with SF-295 CNS; 61.9% with SF-539 CNS; 101% in the test on UACC-257 melanoma. Also, the growth with M14 melanoma is 97.7%.
Take `O=C(Nc1ccc(-n2cc(-c3ccncc3)c(-c3ccc(O)c(Cl)c3)n2)cc1)c1ccc(Cl)c(C(F)(F)F)c1`: the growth was 29.9% in the test on NCI-H23 lung; 79.6% in the test with NCI-H226 lung; 54.6% in the test with NCI-H322M lung; 33.6% in the test on HOP-62 NSCLC; -3.55% (active) in the test on HOP-92 NSCLC; 24.3% with NCI-H522 lung. Besides, the growth with A549/ATCC NSCLC was 28.4%; with 786-0 renal, -30.9% (active); with COLO 205 colon it was 57.8%; in the test on DU-145 prostate it was 35.3%; in the test on K-562 leukemia, 5.88% (active); with MALME-3M melanoma, 25%. Besides, the growth in the test on MDA-MB-231 breast is -29.1% (active); in the test on RXF 393 renal, -81.6% (active); in the test with SF-268 CNS, 38%; with SF-295 CNS, -2.61% (active); in the test on SF-539 CNS, 2.46% (active); with UACC-257 melanoma, 60.9%. In addition, the growth with M14 melanoma is -16.2% (active).
`CCNc1ncnc2n[nH]nc12`: the growth in the test on NCI-H23 lung was 96.9%; with NCI-H226 lung, 90.8%; with NCI-H322M lung, 101%; in the test on HOP-62 NSCLC it was 95.7%; in the test with HOP-92 NSCLC it was 83.1%; with NCI-H522 lung it was 93.2%. Also, the growth is 91.1% with A549/ATCC NSCLC; 96.1% in the test on 786-0 renal; 105% in the test with COLO 205 colon; 104% with DU-145 prostate; 97% in the test on K-562 leukemia; 102% with MALME-3M melanoma. Also, the growth in the test on MDA-MB-231 breast was 111%; in the test on RXF 393 renal it was 112%; with SF-268 CNS, 99.5%; in the test with SF-295 CNS it was 95%; with SF-539 CNS it was 101%; in the test with UACC-257 melanoma it was 92.9%. Moreover, in the test with M14 melanoma, the growth was 99.7%.
Take `CCCC(C)(C)COC(=O)c1cccc(N)c1`: the growth in the test on NCI-H23 lung was 103%; in the test with NCI-H322M lung, 80.9%; with HOP-62 NSCLC, 92.5%; with NCI-H460 lung, 108%; in the test on HOP-92 NSCLC, 85%; with NCI-H522 lung it was 60.6%. The growth in the test with A549/ATCC NSCLC was 89.7%; in the test on 786-0 renal, 93.6%; in the test with COLO 205 colon, 110%; in the test on DU-145 prostate, 106%; in the test on K-562 leukemia, 87%; with MALME-3M melanoma, 92%. In addition, the growth in the test with MDA-MB-231 breast is 106%; with RXF 393 renal, 123%; with SF-268 CNS, 97.7%; in the test on SF-295 CNS it was 101%; in the test on SF-539 CNS, 103%; in the test on UACC-257 melanoma it was 83.3%. In addition, the growth with M14 melanoma was 99.4%.
`CN(C)CCNc1nc2ccccc2c2c(=O)c3ccccc3sc12`: the growth is 31.8% in the test with NCI-H23 lung; 43.1% in the test with NCI-H322M lung; 21.7% in the test on HOP-62 NSCLC; 1.33% (active) in the test on NCI-H460 lung; 4.02% (active) in the test on HOP-92 NSCLC; 14.4% with NCI-H522 lung. In addition, the growth was 13.2% in the test on A549/ATCC NSCLC; 28.6% with 786-0 renal; -79.6% (active) in the test on COLO 205 colon; 8.96% (active) in the test on DU-145 prostate; -35.1% (active) with K-562 leukemia; 12.2% in the test on MALME-3M melanoma. The growth in the test on MDA-MB-231 breast was -11.6% (active); in the test with RXF 393 renal, 6.42% (active); in the test with SF-268 CNS, 26.3%; in the test on SF-295 CNS, 0.247% (active); in the test with SF-539 CNS, 36.7%; in the test on UACC-257 melanoma it was 28.8%. In addition, the growth with M14 melanoma was -54.7% (active).
As for `CCn1c(SC)nnc1-c1cc2c([nH]c3ccccc32)c(-c2cccc(O)c2)n1`, the growth in the test on NCI-H23 lung is 39.8%; in the test on NCI-H322M lung it was 50.1%; with HOP-62 NSCLC it was 18.3%; in the test with NCI-H460 lung, 9.54% (active); in the test with HOP-92 NSCLC it was -1.11% (active); in the test with NCI-H522 lung it was 5.8% (active). Further, the growth in the test on A549/ATCC NSCLC was 26.5%; in the test on 786-0 renal, 1.6% (active); in the test with COLO 205 colon, 87.7%; in the test with DU-145 prostate, 28.1%; in the test on MALME-3M melanoma, 33.1%; in the test with MDA-MB-231 breast, 23.1%. Also, the growth in the test on RXF 393 renal was -32.9% (active); with SF-268 CNS, 32.4%; in the test with SF-295 CNS, -20.1% (active); with SF-539 CNS, -9.07% (active); with UACC-257 melanoma it was 57.4%; in the test on M14 melanoma, 10.8%.
In the case of `O=C(Nc1cccc(-n2ccc3c(NC(=O)c4ccccc4)ncnc32)c1)Nc1ccc(Cl)c(C(F)(F)F)c1`, the growth in the test on NCI-H23 lung is 31.9%; with NCI-H322M lung it was 60.2%; in the test with HOP-62 NSCLC, 56.8%; in the test on NCI-H460 lung it was 14.4%; in the test on HOP-92 NSCLC, 29.2%; in the test on NCI-H522 lung, 11.8%. Moreover, the growth is 28.3% in the test with A549/ATCC NSCLC; 53.2% in the test on 786-0 renal; 20.9% with COLO 205 colon; 42.2% with DU-145 prostate; 13.6% in the test with K-562 leukemia; 46.5% in the test on MALME-3M melanoma. The growth in the test with MDA-MB-231 breast is 42.3%; in the test with RXF 393 renal, 14.6%; with SF-268 CNS, 38.1%; with SF-295 CNS, 14.2%; with SF-539 CNS it was 39.1%; in the test with UACC-257 melanoma, 36%. The growth in the test with M14 melanoma was 28.1%.

The values above are taken from PubChem BioAssay (NCI).
